Compound activity deposited in PubChem BioAssay by several laboratories.
Smad3 FoxH1 inh = Smad3/FoxH1 peptide binding inhibitors, primary screen, biochemical, TR-FRET | inhibition, % at 25 µM | TR-FRET Smad3/Dy647-FoxH1 peptide binding, europium anti-His | AID 630, 2007 | 88,000 tested, 0.29% active;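 active = compounds that reduce the energy-transfer binding signal between the protein and its labelled peptide by more than half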
Target sequence (P84022 whole entry, looked up): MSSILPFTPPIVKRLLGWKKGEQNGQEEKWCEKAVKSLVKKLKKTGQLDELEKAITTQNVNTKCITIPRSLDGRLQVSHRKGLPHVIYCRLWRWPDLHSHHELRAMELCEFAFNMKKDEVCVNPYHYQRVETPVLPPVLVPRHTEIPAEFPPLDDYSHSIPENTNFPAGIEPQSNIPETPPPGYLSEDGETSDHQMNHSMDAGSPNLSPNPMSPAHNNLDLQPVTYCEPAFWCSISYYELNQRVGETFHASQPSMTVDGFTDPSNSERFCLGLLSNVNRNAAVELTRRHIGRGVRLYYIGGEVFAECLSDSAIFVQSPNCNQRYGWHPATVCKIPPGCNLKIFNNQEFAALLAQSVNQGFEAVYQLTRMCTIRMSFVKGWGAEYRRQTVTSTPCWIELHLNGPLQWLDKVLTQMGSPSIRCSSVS
ERb coact inh = inhibitors of ERβ-SRC1 coactivator interaction, primary screen, biochemical, TR-FRET, ERβ LBD, SRC-1 peptide; Estrogen receptor beta (Homo sapiens), Q92731; TR-FRET ER-beta LBD / SRC1-Cy5 peptide binding; receptor agonist-loaded with 1 µM estradiol; inhibition, % at 25.6 µM; 86,000 tested, 1.3% active; AID 633, 2007;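 active = compounds whose percent inhibition of the receptor-coactivator binding signal exceeds about 50% in the single-dose screen, limit read from the data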
ERa coact inh = ERα–SRC-1 coactivator interaction inhibitors, primary screen, biochemical, TR-FRET, ERα LBD, estradiol-bound; Estrogen receptor (Homo sapiens), P03372; TR-FRET ER-alpha LBD / SRC-1 peptide; inhibition, % at 25.6 µM; 86,000 tested, 1.7% active; in the data active = inhibition above about 50%
ERa coact pot = enhancers of ERα–SRC-1 coactivator binding, primary screen, biochemical, TR-FRET, ERα LBD, low estradiol | TR-FRET ERalpha-LBD/SRC-Cy5 coactivator binding, 2 h; 100 = basal binding, no effect | Estrogen receptor (Homo sapiens), P03372 | AID 639, 2007 | 86,000 tested, 1.3% active | coactivator binding (% of control), % at 25.6 µM; in the data active = activity above about 200%;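 also: binding measured in presence of low estradiol as agonist stimulus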
MMP-13 inhibitor = human MMP13 inhibitors, primary screen, biochemical, FRET peptide cleavage; Collagenase 3 (Homo sapiens), P45452; 65,000 tested, 0.07% active; MMP-13 fTHP FRET cleavage, Mca fluorescence; inhibition, % at 4 µM;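 active = inhibition above the mean of compound-free control plate wells plus 3 SD, cut at about 14% in these data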
MT1-MMP txn act = MT1-MMP promoter reporter activation – cell-based, luciferase luminescence, primary screen | 86,000 tested, 0.16% active | HT1080 MT1-MMP promoter luciferase reporter, overnight; hits give high values | AID 750, 2007 | activation factor at 10 µM;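 active = activation factor of at least 2 for MT1-MMP transcription at 10 µM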
A number is an active result; 0 = inactive; - = no result shown; [ ] = dose if it differs, or a comment. In the library only some 3.5% were active in any assay of this set; here they are far more common.

SMILES	Smad3 FoxH1 inh	ERb coact inh	ERa coact inh	ERa coact pot	MMP-13 inhibitor	MT1-MMP txn act
Cc1ccc(C2SCC(=O)N2Cc2cn3ccsc3n2)o1 (centres undefined)	64[fluorescence artefact?]	0	0	0	0	0
O=C(NCC1c2ccccc2CCN1C(=O)CN1CCOCC1)C1CCCCC1 (centres undefined)	63.2[fluorescence artefact?]	0	0	0	0	0
O=C(c1ccco1)N1CCN(C(c2ccc(Cl)cc2)c2nnnn2CC2CCCO2)CC1 (centres undefined)	0	0	0	0	0	0
O=C(O)CCCCn1cnc2c(=S)nc[nH]c21	51.6	-	-	-	-	-
Cc1ccc(Sc2c(C)nn(C(=O)c3cccc(S(=O)(=O)N4CCOCC4)c3)c2C)cc1	0	0	0	237[fluorescence artefact?]	-	0
Cc1ccc(C)c2[nH]c(=O)c(C(c3nnnn3C3CCCC3)N3CCOCC3)cc12 (centres undefined)	0	0	0	0	0	0
COc1cc(NC(=O)CSc2nc3ccccc3c(=O)n2C)ccc1NC(=O)c1ccco1	0	0	63	0	0	0
Cc1oc(C(=O)Nc2ccc(O)cc2)cc1COc1ccccc1	0	51.7[fluorescence artefact?]	0	0	0	0
Cc1ccc2c(c1)N(CC(=O)NC1CCCc3ccccc31)C(=O)CO2 (centres undefined)	0	0	67	0	0	0
Nc1ccc2nc(-c3ccccc3)[nH]c2c1	0	0	82[fluorescence artefact?]	0	-	0
COc1ccc(CNc2oc(COc3ccccc3Cl)nc2C#N)cc1	0	0	0	228[fluorescence artefact?]	0	0
COc1cccc(CNC(=O)c2cc3c(C)nc4ccccc4c3o2)c1	0	0	0	0	-	-
CCOC(=O)c1c(C)oc2c1c(C(c1ccncc1)N1CCOCC1)c(O)c1ccccc12 (centres undefined)	0	71[fluorescence artefact?]	68[fluorescence artefact?]	0	0	0
CCc1ncc(CO)n1Cc1cccc2ccccc12	0	-	-	-	-	-
CCOC(=O)Cc1c(C)nc2c(-c3ccc(Cl)cc3)c(C)[nH]n2c1=O	0	0	0	248[fluorescence artefact?]	-	0
COc1ccc(-n2nccc2-c2nn(-c3cccc(OC)c3)c(=O)n(C)c2=O)cc1	0	0	0	0	-	0
O=C(Nc1cccc(-c2cn3cccnc3n2)c1)c1ccc2c(c1)OCO2	0	0	60	0	0	0
Cc1cc(NC(=O)C(C)C)ncc1NC(=O)Cc1ccccc1	0	0	0	0	0	0
Cc1c(NC(=O)c2ccccc2N(C)S(=O)(=O)c2ccccc2)c(=O)n(-c2ccccc2)n1C	0	0	0	0	-	0
Cc1ccccc1C(=O)NC1CCN(CC(=O)Nc2nccs2)CC1	0	0	0	0	0	0
CC(C)CC(C(=O)Nc1ccc2c(c1)OCCO2)N1C(=O)c2ccccc2C1=O (centres undefined)	0	0	0	0	0	0
CCCCc1nc(SCC(=O)Nc2cc(C)on2)n[nH]1	0	98[fluorescence artefact?]	0	0	0	0
N#Cc1ccccc1Cn1c(=O)n(Cc2ccc(C(=O)NCc3ccco3)cc2)c(=O)c2ccccc21	0	0	82[fluorescence artefact?]	0	0	0
COC(=O)Cn1c(=O)cnc2ccccc21	0	0	0	0	0	0
O=C(CSc1nc2c(sc3ccccc32)c(=O)n1Cc1ccco1)NCC1CCCO1 (centres undefined)	0	0	0	279.1[fluorescence artefact?]	0	0
C=CCn1cnc2c(c1=O)c1nc3ccccc3nc1n2-c1ccccc1	0	0	0	0	0	0
O=C(O)C(c1ccccc1)C1(O)CCCC1 (centres undefined)	0	0	0	0	0	0
COc1ccc2c(c1)c(C(=O)CN1CCC3(CC1)OCCO3)c(C)n2C	0	0	0	0	0	0
CCOC(=O)c1[nH]c(CSc2nnc(-c3ccncc3)n2CCOC)c(C(=O)OCC)c1C	0	0	0	0	0	0
COC(=O)c1cc(OC)c(OC)cc1NC(=O)Nc1ccc(OC)cc1	0	0	0	0	-	0
